High-throughput results from PubChem BioAssay.
VP16 counter: VP16 counterscreen qHTS for inhibitors of ROR gamma transcriptional activity; hit rate 3.5% among 310,000; Drosophila S2 Gal4-VP16 UAS-luciferase, luminescence, 20 h; Potency, µM (doses to about 53.6 µM), usual class: inhibitors;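 note: Gal4-VP16 expression switched on by copper sulfate through the metallothionein promoter; nearly all actives have a fitted effect of over 50% in size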
KB-V1 cytotox: qHTS assay for MDR1-selective chemotherapeutics: Primary screen using the drug-selected MDR subline cells KB-V1; KB-V1 MDR cells viability, CellTiter-Glo, 72 h; Potency, µM (series often up to 46.1 µM), usual class: cytotoxic; hit rate 3.4% among 400,000; AID 1347076, 2019; note: nearly all actives have a fitted effect of over 60% in size
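In this primary screen, KB-V1 cells overexpressing P-gp are incubated with library compounds (lowest to highest concentration) for 72 h at 37 degrees C before a luminescent ATP viability read.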
KB-3-1 tox: qHTS assay for MDR1-selective chemotherapeutics: Primary screen using the parental adenocarcinoma cell KB-3-1; KB-3-1 viability, CellTiter-Glo ATP luminescence, 72 h; Potency, µM (top dose mostly 46.1 µM), actives largely listed as cytotoxic; hit rate 1.4% among 400,000; AID 1347075, 2019; note: nearly all actives have a fitted effect of over 60% in size
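Parental KB-3-1 viability, qHTS format: 72 h compound exposure, 37 °C; CellTiter-Glo; media-only wells and DMSO plates as controls; concentration-effect fits on corrected data.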
MCF10A rerep: A quantitative high throughput screen for small molecules that induce DNA re-replication in MCF 10a normal breast cells; MCF 10A DNA re-replication, Hoechst nuclear intensity, 48 h; Potency, µM (titrated, usually from 46.1 µM), actives largely listed as activators; hit rate 2.9% among 350,000; note: nearly all actives have a fitted effect of over 50% in size
SW480 rereplic: A quantitative high throughput screen for small molecules that induce DNA re-replication in SW480 colon adenocarcinoma cells; SW480 DNA re-replication, Hoechst DNA content imaging, 48 h; Potency, µM (highest dose often 46.1 µM), hits mostly activators; hit rate 1.8% among 340,000; note: nearly all actives have a fitted effect of over 55% in size
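SW480 cells exposed to compounds for 48 hr at 37 C, 5% CO2, then Hoechst-stained 40 min. Nuclear DNA content imaged by fluorescence scanning (405 nm excitation, 500-530 nm emission); re-replication scored as increased high-intensity nuclei.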
RORg inh: qHTS for inhibitors of ROR gamma transcriptional activity | Nuclear receptor ROR-gamma (Mus musculus), P51450 | Drosophila S2 Gal4-RORgamma UAS-luciferase reporter, 20 h | Potency, µM (highest dose often 53.6 µM), most hits filed as inhibitors | hit rate 5.4% among 310,000 | AID 2551, 2010; note: nearly all actives have a fitted effect of over 60% in size
Target sequence (P51450 whole entry, looked up, the tested form may be a part): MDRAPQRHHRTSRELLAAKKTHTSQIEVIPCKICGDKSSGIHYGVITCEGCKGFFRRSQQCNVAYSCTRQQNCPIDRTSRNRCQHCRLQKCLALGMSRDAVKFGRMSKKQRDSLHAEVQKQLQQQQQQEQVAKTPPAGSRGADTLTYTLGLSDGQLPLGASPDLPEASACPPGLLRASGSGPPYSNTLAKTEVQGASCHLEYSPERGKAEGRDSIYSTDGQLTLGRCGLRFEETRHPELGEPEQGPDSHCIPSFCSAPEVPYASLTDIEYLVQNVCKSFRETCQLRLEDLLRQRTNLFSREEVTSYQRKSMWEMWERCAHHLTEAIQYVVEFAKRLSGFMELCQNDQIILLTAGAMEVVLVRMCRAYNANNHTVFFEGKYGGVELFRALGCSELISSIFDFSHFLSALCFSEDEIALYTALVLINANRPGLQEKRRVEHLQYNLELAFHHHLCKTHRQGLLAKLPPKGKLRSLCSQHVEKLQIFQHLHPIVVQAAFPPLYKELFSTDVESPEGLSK
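Schneider cells (Drosophila), stable Gal4 DBD–ROR gamma + UAS-luc; 1 hr cmpd preincubation; Cu2+ induction 700 uM final; 20 hr ambient; luminescence.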
Hits are given with their value; – = inactive; ? = inconclusive; · = not tested or not shown; [ ] = remark or other dose. Hits are enriched below; roughly 10% of the tested compounds scored in any of these assays. Calls come from the whole dose curve; as a rule, active = well fitted curve in the direction sought with a large enough effect; inconclusive = small, poorly fitted or top-dose-only effect, or another doubt; inactive = no such curve, though single readings can be large; an effect the other way counts as inactive or inconclusive.

SMILES	VP16 counter	KB-V1 cytotox	KB-3-1 tox	MCF10A rerep	SW480 rereplic	RORg inh
Cc1ccccc1-c1cccc([C@@H]2C[C@H]3[C@H](CON3C)CN2Cc2ccccc2)c1	·	–	–	18.4µM	–[9.22 µM]	·
Cc1cccc2c1N(C(=O)c1ccco1)C(C)(C)c1ssc(=S)c1-2	–	?	–	–	–	–
CC(=O)C1CN(S(=O)(=O)c2ccc(C)cc2)C(c2ccccc2)CC1C (centres undefined)	·	?	–	·	·	·
CCC1Cc2[nH]c(=S)[nH]c(=O)c2C(c2ccc(F)cc2)O1 (centres undefined)	·	–	–	·	·	·
CCC(C)(C)NC(=O)C(c1ccc(C)cc1)N(Cc1cccs1)C(=O)c1ccc2c(c1)OCCO2 (centres undefined)	–	18.4µM	–	–	–	–
O=C(NCc1ccco1)c1c[nH]c2ccc(S(=O)(=O)Nc3ccc(F)cc3F)cc2c1=O	·	–	–	·	·	·
COc1ccc(CN2CCN(Cc3ccc(C)cc3)CC2)c(OC)c1	–	–	–	?	–	–
CCCCn1c(N)c(N(CC(C)C)C(=O)CCN2C(=O)C3CC=CCC3C2=O)c(=O)[nH]c1=O (centres undefined)	·	–	–	·	·	·
O=C(NC(=S)Nc1ccccc1N1CCCC1)c1cccc(F)c1	7.9µM	–	–	–	–	3.2µM
COc1ccco1	–	·	·	·	·	–
CCCCCC(=O)/C=C/[C@@H]1[C@@H](C/C=C\CCCC(=O)O)[C@@H](O)C[C@H]1O	–	·	·	·	·	–
CN1CCN(S(=O)(=O)c2ccc(N(C)Cc3ccc(C(F)(F)F)cc3)c([N+](=O)[O-])c2)CC1	·	–	–	?	?	·
CC(=O)Nc1ccc(S(=O)(=O)NN=c2sc3ccccc3n2C)cc1N	·	–	–	·	·	·
CCc1nnc(NC(=O)CCc2ccc(C)o2)s1	–	–	–	–	–	?
COc1ccc(S(=O)(=O)Nc2cccc(-c3ccc(N4CCC(C)CC4)nn3)c2)c(OC)c1	·	–	–	·	·	·
Cc1ccc(SC2=C(Sc3ccc(C)cc3)C(=O)c3ccccc3C2=O)cc1	–	–	–	3.3µM	8.2µM	–
O=C(Cn1nc(C(F)(F)F)c2c1CCCC2)N1CCOCC1	–	–	–	–	–	–
COc1cccc(C(=O)N(Cc2nc(-c3ccc(Cl)cc3)no2)C(C)C)c1OC	·	–	–	·	·	·
COc1ccc(-c2cc(C(=O)N3CCCC3)no2)cc1	10µM	–	–	–	–	4µM
O=C(Nc1ccc(Br)cc1F)c1ccc2c(c1)OCCO2	?	?	–	–	–	7.94µM
CCN(CC)C(=O)Cn1c(=O)n(-c2ccc(Cl)c(Cl)c2)c(=O)c2c(C)c(C(=O)N(CC)CC)sc21	·	–	–	·	·	·
O=C(NC(=S)NCc1ccccc1)c1cccs1	7.94µM	–	?	–	–	5.01µM
Cc1nc2ccc(-c3nc4ccc(N)cc4[nH]3)cc2[nH]1	8.9µM	–	?	–	–	11µM
CCCNC(=O)OC[C@H]1O[C@@H](CCO/N=C2/C[C@@H](O)[C@@H](O)[C@@H]3[C@@H]4C(=O)N(CC)C(=O)[C@H]4CC[C@@H]23)C=C[C@@H]1Oc1ccc(OC)cc1	–[10 µM]	·	·	·	·	–[10 µM]
CCn1c(NC(=O)c2ccc(C)cc2)c2ccccc2nc1=O	–	12µM	–	–	–	–
SMILES	VP16 counter	KB-V1 cytotox	KB-3-1 tox	MCF10A rerep	SW480 rereplic	RORg inh
Cc1ccc(-c2cc(C(=O)N(C)Cc3cnn(C)c3C)c3cc(Br)ccc3n2)cc1	–	?	?	16.4µM	–	?
CCOC(=O)C1=C(C)NC(=S)NC1/C=C/c1ccccc1 (centres undefined)	2µM	–	–	?	–	1.8µM
CCOc1ccccc1N(C)C(=O)c1cc(S(=O)(=O)NCc2ccc(C)cc2)ccc1F	·	–	?	·	·	·
COc1ccccc1NC(=O)c1ccc2[nH]c(C)c(C)c2c1	–	–	–	–	–	–
O=C(Nc1nnc(-c2ccccc2)s1)C1CCCN(C(=O)c2ccoc2)C1 (centres undefined)	·	–	–	·	·	·
NNC(=S)Nc1cccc(Cl)c1	?	–	–	–	?	7.94µM
CC(C)N1C/C(=C/c2ccsc2)C(=O)/C(=C/c2ccsc2)C1	?	?	15µM	8.2µM	9.2µM	?
O=C(Cn1ncc2c3ccccc3n(Cc3ccc(Cl)cc3)c2c1=O)NC1CCCCCC1	·	–	–	·	·	·
CCn1c(SC)nnc1-c1sc2cc(Cl)ccc2c1Cl	–	?	–	?	–	–
CCc1ccc([C@@H]2C[C@H]3[C@@H](CN2S(=O)(=O)c2ccc(C)cc2)C(=O)C[C@@H](c2cccc(Cl)c2)N3S(=O)(=O)c2ccc(C)cc2)cc1	·	?	–	·	·	·
Cn1c(=O)n(C)c2cc([N+](=O)[O-])c(N3CCN(S(=O)(=O)c4ccccc4)CC3)cc21	–	2.91µM	?	–	–	?
Cc1cc2c(cc1C)C(=O)C(Br)=C(N)C2=O	·	–	–	?	?	·
O=[N+]([O-])c1ccc(O)c(/C=N/Nc2nc3ccccc3[nH]2)c1	5.6µM	?	?	8.2µM	–	6.3µM
COc1cccc(NS(=O)(=O)c2cc(-c3cnc(C4CC4)o3)ccc2C)c1	·	7.3µM	4.1µM	·	·	·
Cc1nc2c(C)cccn2c1C(=O)c1ccccc1	–	26µM	?	–	–	–
CC1CCC/C(=N/Nc2nc3ccccc3s2)C1 (centres undefined)	?	–	–	?	–	6.31µM
COC(=O)[C@@]1(Cc2ccc(OC)cc2)[C@H]2c3cc(C(=O)N4CCCC4)n(Cc4ccccc4)c3C[C@H]2CN1C(=O)c1ccccc1	·	10µM	?	·	·	·
OCC[N+]1(CCc2ccccc2)CCOCC1	·	–	–	·	·	·
O=C(Nc1ccccc1N1CCCCC1)c1ccc(-c2cccc(Cl)c2)o1	–	–	–	16µM	–	–
O=C(CN1C(=O)/C(=C/c2ccc(Cl)cc2)SC1=S)NC1C=CS(=O)(=O)C1 (centres undefined)	?	–	–	–	?	–
O=C(NNC(=O)c1ccc(F)cc1)c1ccncc1	–	–	–	–	–	–
COc1cc(OC)cc(-c2nnc(NC(=O)c3ccc4c(c3)OCCO4)o2)c1	0.63µM	–	–	–	–	0.32µM
O=C(CSc1ccccc1C(=O)O)NC1CCCCCC1	–	–	–	–	–	–
CC1CCCCN1C(=O)c1cccc(NC2=C(Cl)C(=O)N(Cc3ccccc3)C2=O)c1 (centres undefined)	·	?	?	23.1µM	?	·
CCOc1ccccc1NC(=O)C(CC(C)C)NS(=O)(=O)c1ccc2c(c1)CCN2C(C)=O (centres undefined)	·	–	–	·	·	·
COc1ccc(NC(=S)NCCc2c(C)[nH]c3ccc(OC)cc23)cc1	?	–	–	–	–	5.6µM
COc1cc(-c2nnc(-c3ccco3)o2)ccc1OCc1ccccc1	–	4.1µM	?	–	–	?
Cc1ccsc1/C=N/Nc1nc2ccccc2[nH]1	1.4µM	?	–	–	–	1.4µM
C=CCN1C(=O)C(O)(CC(=O)c2ccco2)c2cc(Br)ccc21 (centres undefined)	–	?	–	?	13µM	–
